# T cruzi growth-1 – T. cruzi intracellular proliferation inhibitors, primary screen, cell-based, beta-gal Tulahuen parasites, NIH3T3 host, luminescence; T. cruzi beta-gal in NIH3T3, GalScreen luminescence, 90 h; inhibition, % at 8.34 µM; 5.9% of 77,000 active; AID 624255, 2012;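 active = mean inhibition above about 93%, with at least 55% of replicates each passing it, limit read from the data, passing the limit was not always enough; inconclusive = only one of those two conditions holds; inactive = neither condition holds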
# C diff growth – C. difficile growth inhibitors, primary screen, HTS; Clostridium difficile clinical isolate growth, OD600, 24 h; active compounds read low; growth activity, negative = inhibition, % at 16 µg/mL (by protocol); 0.25% of 86,000 active;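 active = mean growth activity at or below -80% and every replicate also at or below -80%; inconclusive = mean at or below -80% but some replicate above -80%; inactive = mean growth activity above -80%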;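 also: 0% = DMSO wells and -100% = levofloxacin 16 µg/mL wells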
# T cruzi growth-2 – T. cruzi intracellular proliferation inhibitors, confirmation, cell-based, NIH3T3 host, beta-gal parasite, luminescence, cherry-pick; shares compounds with T cruzi growth-1; T. cruzi beta-gal in NIH3T3, GalScreen luminescence, 90 h; inhibition, % at 8.35 µM; 72% of 5,600 active;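 active = mean replicate inhibition above about 95% and at least 55% of replicates individually reaching it, limit read from the data; inconclusive = only one of the two criteria is met; inactive = neither criterion is met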
# T cruzi growth-3 – inhibitors of intracellular T. cruzi replication, confirmation, NIH3T3 host cells, beta-gal parasites, cherry-pick, set 2; shares compounds with T cruzi growth-1; T. cruzi beta-gal in NIH3T3, GalScreen luminescence, 90 h; inhibition, % at 2.09 µM; 21% of 5,600 active;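 active = mean inhibition above about 95%, with at least 55% of replicates also reaching it, limit read from the data; inconclusive = meets just one of the two conditions; inactive = meets neither condition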;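 also: plate controls were neutral control median for no effect and positive control median for full effect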
# NIH3T3 tox – cytotoxicity in mouse NIH/3T3 fibroblasts, confirmation, cytotoxicity control for T. cruzi proliferation inhibitor project, cell-based, cherry-pick, single point. AID 651742, 2012. cytotoxicity (signal decrease), % at 8.35 µM. shares compounds with T cruzi growth-1. 14% of 5,600 active. NIH/3T3 viability, CellTiter-Glo ATP luminescence, 90 h;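 active = mean signal decrease across replicates above about 35% based on untreated-well scatter, with enough replicates individually passing, limit read from the data; inconclusive = no rule stated though some were filed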;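 also: 0% = median of neutral control wells and 100% = median of positive control wells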
# 3T3 cytotox 2 – NIH/3T3 fibroblast cytotoxicity, confirmation, cytotoxicity control, cell-based, cherry-pick, single point, set 2. NIH/3T3 viability, CellTiter-Glo ATP luminescence, 90 h. 56% of 5,600 active. shares compounds with T cruzi growth-1. inhibition, % at 24.9 µM;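 active = mean loss of cell viability signal at or above a set limit, and enough replicates individually reaching it; inconclusive = meets only the mean limit or only the replicate share; inactive = meets neither condition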;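 also: 0% = median of neutral control wells and 100% = median of positive control wells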
# An asterisk follows results filed as active; ? = inconclusive; . = not tested or not shown. This excerpt belongs to a sample that is enriched for hits.
SMILES,T cruzi growth-1,C diff growth,T cruzi growth-2,T cruzi growth-3,NIH3T3 tox,3T3 cytotox 2
COc1cccc(NC(=O)N(C)C[C@@H]2Oc3cc(C#Cc4ccccc4)ccc3S(=O)(=O)N([C@@H](C)CO)C[C@@H]2C)c1,?,-7,.,.,.,.
C[C@@H]1CN([C@@H](C)CO)C(=O)c2cc(NC(=O)Cc3ccccc3)ccc2O[C@@H]1CN(C)Cc1ccc(C(=O)Nc2ccccc2N)cc1,44,3,.,.,.,.
COc1ccccc1C#Cc1ccc([C@H]2[C@H](CO)N3CCCCN(C(=O)C4CC4)C[C@@H]23)cc1,106*,-2,109*,76,28,104*
CN(C)CC(=O)N1[C@@H](C#N)[C@@H](c2ccc(C#CC3CCCCC3)cc2)[C@@H]1CO,42,7,.,.,.,.
O=C(C1CCCCC1)N1[C@H](CO)[C@@H]2c3ccccc3NC[C@@H]21,4,-10,.,.,.,.
C[C@@H]1CN([C@H](C)CO)C(=O)c2cc(N(C)C)ccc2O[C@@H]1CN(C)C(=O)Nc1ccc2c(c1)OCO2,-22,-2,.,.,.,.
Cc1ccc(S(=O)(=O)Nc2ccc3c(c2)C(=O)N([C@@H](C)CO)C[C@@H](C)[C@@H](CN(C)S(=O)(=O)c2ccccc2)OCCCC[C@@H](C)O3)cc1,108*,-5,110*,79,-6,7
C[C@@H]1CCCCO[C@@H](CN(C)Cc2ccc3c(c2)OCO3)[C@@H](C)CN([C@@H](C)CO)C(=O)c2cc(NC(=O)Nc3ccc(C(F)(F)F)cc3)ccc2O1,?,-37,98*,114*,?,57*
C[C@H](CO)N1C[C@H](C)[C@H](CN(C)C(=O)CCN2CCCCC2)Oc2ncc(C#CCN(C)C)cc2C1=O,-28,-3,.,.,.,.
C[C@H]1CCCCO[C@@H](CN(C)C(=O)Nc2ccc3c(c2)OCO3)[C@@H](C)CN([C@@H](C)CO)C(=O)c2cc(NC(=O)NC3CCCCC3)ccc2O1,118*,-16,113*,67,-3,-12
C[C@@H]1CCCCO[C@H](CN(C)C(=O)Nc2ccc(C(F)(F)F)cc2)[C@H](C)CN([C@H](C)CO)C(=O)c2cc(NS(=O)(=O)c3cccs3)ccc2O1,98*,12,103*,112*,15,-1
CO[C@H]1CN(C)C(=O)c2cc(NC(=O)c3nc4ccccc4s3)ccc2OC[C@H](C)N(Cc2ccncc2)C[C@@H]1C,100*,-9,98*,67,13,42*
CN1c2ccc(-c3ccc(C#N)cc3)cc2[C@H]2[C@H](CCN2S(=O)(=O)c2cccc(F)c2)[C@H]1CO,50,-3,.,.,.,.
C[C@H](CO)N1C[C@H](C)[C@H](CN(C)C(=O)Nc2cccc3ccccc23)OCCCC[C@H](C)Oc2ccc(NC(=O)Nc3ccccc3)cc2C1=O,-18,1,.,.,.,.
COc1cccc(S(=O)(=O)N(C)C[C@@H]2OCc3cn(nn3)CCCC(=O)N([C@@H](C)CO)C[C@@H]2C)c1,-110,-1,.,.,.,.
Cc1cccc(S(=O)(=O)N2CCCCN3[C@@H](CO)[C@H](c4ccc(C#C[C@H](C)O)cc4)[C@@H]3C2)c1,45,9,.,.,.,.
CN(C)C(=O)c1cccc(-c2ccc([C@H]3[C@@H](CO)N4C(=O)CN(C(=O)Cc5ccccc5)C[C@@H]34)cc2)c1,.,-8,.,.,.,.
C[C@H]1CN([C@@H](C)CO)S(=O)(=O)c2ccc(-c3ccccc3)cc2O[C@@H]1CN(C)Cc1ccccc1,80,38,.,.,.,.
C[C@H]1CN([C@@H](C)CO)C(=O)Cc2cc(NC(=O)CCN3CCOCC3)ccc2O[C@H]1CN(C)Cc1ccc(-c2ccccc2)cc1,15,3,.,.,.,.
Cc1cccc(S(=O)(=O)N[C@H]2CC[C@H](CCNC(=O)CCN3CCCCC3)O[C@H]2CO)c1,53,-3,.,.,.,.
C[C@@H](O)C#Cc1ccc([C@H]2[C@H](CO)N3CCCCN(S(=O)(=O)c4ccccc4)C[C@@H]23)cc1,105*,-6,71,-3,2,5
Cc1ccc(S(=O)(=O)N(C)C[C@H]2Oc3ccc(NS(C)(=O)=O)cc3CC(=O)N([C@@H](C)CO)C[C@@H]2C)cc1,29,1,.,.,.,.

# High-throughput results deposited in PubChem by Broad Institute.
